Shown are actives, neighbours in structure and some others; about 4.7% of the full set was active somewhere.
SKKanGAS inh: SKKanGAS growth inhibition. inhibition, % at 7.5 µM. AID 1662. 300,000 tested, 1.3% active. S. pyogenes SKKanGAS, kanamycin growth, BacTiter-Glo, 6 h;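 active means mean replicate score, as percent of positive control median, at least 50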;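 further: strain carries kanamycin resistance gene driven by streptokinase promoter and grows in 40 µg/ml kanamycin; loss of luminescence reflects streptokinase promoter inhibition or plain growth inhibition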
TIM10 inh: TIM10 yeast growth inhibition. S. cerevisiae TIM10 strain growth, BacTiter-Glo luminescence, 24 h. inhibition, % at 10 µM. 330,000 tested, 1.4% active. AID 463195;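 active means inhibition of 40% or more at the single tested concentration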;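 further: wild-type TIM10 isogenic control strain grown at permissive 25 °C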
tim10-1 inh: inhibits growth of tim10-1 mutant yeast. S. cerevisiae tim10-1 ts strain growth, BacTiter-Glo, 24 h. inhibition, % at 20 µM. 330,000 tested, 2.2% active;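 active means inhibition of at least 40%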;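 further: mutant grown at 25 °C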
tim23-1 inh: growth inhibitors of tim23-1 mutant yeast; inhibition, % at 20 µM; AID 463212; S. cerevisiae tim23-1 growth, BacTiter-Glo luminescence, 24 h; 330,000 tested, 1.3% active;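 active means growth inhibition of the mutant yeast at or above 50%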;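 further: temperature-sensitive mutant grown at 25 °C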
EBI2 antag: blocks human EBI2 receptor beta-arrestin signaling. EBI2 beta-arrestin recruitment, luminescence, 7a,25-OHC stimulated. 360,000 tested, 0.81% active. inhibition, % at 5 µM; in the data active means inhibition above about 38%;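 further: enzyme fragment complementation signal reports receptor beta-arrestin coupling in cells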
Target sequence (P32249 whole entry, looked up, the tested form may be a part): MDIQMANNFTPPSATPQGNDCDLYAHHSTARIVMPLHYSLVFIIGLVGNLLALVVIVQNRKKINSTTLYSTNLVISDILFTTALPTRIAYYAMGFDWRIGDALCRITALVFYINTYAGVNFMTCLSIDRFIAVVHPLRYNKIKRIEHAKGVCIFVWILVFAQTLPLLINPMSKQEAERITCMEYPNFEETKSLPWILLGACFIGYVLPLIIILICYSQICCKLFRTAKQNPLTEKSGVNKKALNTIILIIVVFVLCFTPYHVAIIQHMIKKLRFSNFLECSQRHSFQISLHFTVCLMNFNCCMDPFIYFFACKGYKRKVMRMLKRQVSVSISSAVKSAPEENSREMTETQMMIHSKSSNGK
PfHsp90 set2: growth inhibition of yeast expressing Plasmodium Hsp90; S. cerevisiae expressing PfHsp90, BacTiter-Glo ATP, 48 h; yeast lacking PDR1 and PDR3 efflux regulators; inhibition, % at 9.4 µM; 310,000 tested, 0.32% active; AID 504621;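 active means every replicate shows inhibition above about 80%, whatever the replicate mean, limit read from the data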
Each line names hits and unclear results; the compound was inactive in the other large screens.

Cc1ccc2c(c1)C(c1ccccc1)N(C(=O)c1ccc3c(c1)OCO3)CC(=O)N2 (stereo not drawn)	none
Cc1ccc(CNC(=O)CC2(CC3=NS(=O)(=O)c4ccccc4N3)CCCC2)cc1	none
CC(=NNC(=S)Nc1cccc(C)c1)c1ccccn1	PfHsp90 set2 112.3 (no result: SKKanGAS inh, TIM10 inh, tim10-1 inh, tim23-1 inh)
N#C/C(=C\c1ccncc1)c1nc2ccccc2[nH]1	none
Cc1sc2nc(-c3ccccn3)[nH]c(=O)c2c1-c1ccccc1	SKKanGAS inh 79.7
O=C1C(Br)=C(c2ccccc2)C(c2ccccc2)=C1c1ccccc1	EBI2 antag 49.1 (no result: SKKanGAS inh, TIM10 inh, tim10-1 inh, tim23-1 inh)
O=C1/C(=C/c2ccccc2F)SC(=S)N1CCC(=O)N1CCCCC1CCO (stereo not drawn)	none
N#Cc1ccccc1S(=O)(=O)Nc1ccc2c(c1)C(=O)OC2	none
CC(C)=CCc1cc([C@@H]2COc3c(ccc4c3C=CC(C)(C)O4)C2)c(O)cc1O	SKKanGAS inh 104.6, PfHsp90 set2 104.5
CCC(=O)NC(c1cccs1)c1cc([N+](=O)[O-])c2cccnc2c1OC (stereo not drawn)	none (no result: SKKanGAS inh, TIM10 inh, tim10-1 inh, tim23-1 inh, PfHsp90 set2)
O=C(CCc1nnc(CCc2ccccc2)o1)NC(c1cccnc1)C(F)(F)F (stereo not drawn)	none
CC1CC(C)CN(CCCNC(=O)CN2C(=O)CSc3ccc(S(=O)(=O)N4CCCCC4)cc32)C1 (stereo not drawn)	none
COc1cc(/C=N/Nc2nc3ccccc3s2)cc([N+](=O)[O-])c1O	SKKanGAS inh 54.4
CCOc1ccccc1N1CCN(C(=O)c2cccc(-c3ccc(O)cc3)c2)CC1	PfHsp90 set2 104
COc1ccc(S(=O)(=O)N2CCC(C(=O)NCCC(=O)NCc3cccnc3)CC2)cc1	none (no result: SKKanGAS inh, TIM10 inh, tim10-1 inh, tim23-1 inh, PfHsp90 set2)
Cc1ccc2nc(-c3ccc(NS(=O)(=O)c4ccc(F)c(F)c4)cc3)sc2c1	SKKanGAS inh 76.1 (no result: TIM10 inh, tim10-1 inh, tim23-1 inh)
CCCOc1ccc(/C=C/c2c([N+](=O)[O-])c(=O)n(C)c(=O)n2C)cc1	SKKanGAS inh 50.4
CC[n+]1c(/C=C2\Sc3ccccc3N2C)ccc2cccc(C)c21	SKKanGAS inh 68.8 (no result: TIM10 inh, tim10-1 inh, tim23-1 inh)
Cc1ccccc1-n1c(SCC(N)=O)nc2sc(-c3ccccc3)cc2c1=O	none
Cc1cccc2c1-c1sc(C(=O)N3CCc4ccccc4C3)cc1CO2	none
CCOc1ccc(N2C(=O)CC(Cc3cc(C)cc(C)c3)C2=O)cc1 (stereo not drawn)	none
CCc1ccc(/C=C/C(=O)c2cc(Br)ccc(=O)c2O)cc1	SKKanGAS inh 106
Cc1cc(C)c(C(=O)Nc2ccc(Br)c(C(F)(F)F)c2)c(C)c1	SKKanGAS inh 72
CCCCCCCCCc1nc2sc3c(c2c(=O)n1NC(=O)c1ccc([N+](=O)[O-])cc1)CC(C)(C)OC3	SKKanGAS inh 64
OC(Cn1cncn1)(c1ccccc1)c1ccccc1	PfHsp90 set2 92
Cc1ccc(C)c(NC(=O)CCC(=O)N2CCOc3ccccc32)c1	none
Oc1ccc(Br)cc1CNc1ccccn1	none
COc1ccccc1/C=C/C(=O)/C=C/c1ccccc1O	EBI2 antag 43.9 (no result: SKKanGAS inh, TIM10 inh, tim10-1 inh, tim23-1 inh)
O=C(NC(CO)C(O)c1ccc([N+](=O)[O-])cc1)C(Cl)Cl (stereo not drawn)	SKKanGAS inh 103.6
COc1ccc(CC(=O)N2CCN(c3ccccn3)CC2)cc1	none
O=C(COc1ccccc1F)N1N=C(c2cccs2)CC1c1ccco1 (stereo not drawn)	none (no result: SKKanGAS inh)
COCCN(C(=O)c1cc(CN2C(=O)c3ccccc3C2=O)ccc1OC)c1c(N)n(CC(C)C)c(=O)[nH]c1=O	none (no result: SKKanGAS inh, TIM10 inh, tim10-1 inh, tim23-1 inh)
COc1cc(/C=C(\C#N)C(=O)NCc2ccccc2)ccc1OCc1ccc(C(=O)O)cc1	none
CC1CCc2sc(C(=O)N/N=C/c3ccc(O)cc3)cc2C1 (stereo not drawn)	none
Cc1cc(C)n(-c2nc(SCC(=O)O)c3c4c(sc3n2)COC(C)(C)C4)n1	SKKanGAS inh 70
Cn1c(=O)c(C#N)c(-c2ccc(F)cc2)c2cc(C(=O)c3cc(Cl)cc(Cl)c3O)cnc21	SKKanGAS inh 98.8
CC1(C)CC(c2nc(-c3ccc(Br)cc3)cs2)CCS1 (stereo not drawn)	none
COc1cc(C(=O)NS(=O)(=O)c2ccccc2C)ccc1Cc1cn(C)c2ccc(NC(=O)OC3CCCC3)cc12	SKKanGAS inh 68 (no result: EBI2 antag, PfHsp90 set2)
COc1ccc(N(CCCN2C(=O)c3cccc4cccc(c34)C2=O)C(=O)c2ccncc2)cc1	none
COc1cccc(C2CC(c3cccs3)=NN2C(=O)CSc2nc3c(cnn3-c3ccc(F)cc3)c(=O)[nH]2)c1OC (stereo not drawn)	SKKanGAS inh 57
CCOC(=O)c1ccc(Oc2cn[nH]c2-c2ccc(O)cc2O)cc1	none
Cc1ccc(-n2[nH]c(C)c(/C=N/c3ccccn3)c2=O)cc1	none
C/C(Cn1cnc([N+](=O)[O-])n1)=N/NC(=O)COc1c(Cl)cc(Cl)cc1Cl	none
C[C@H](NC(=O)c1ccccc1)C(=O)Nc1nc(-c2ccccn2)cs1	none
CCOc1cc(/C=N/Nc2cccc(C(=O)O)c2)ccc1OC(=O)c1ccccc1	SKKanGAS inh 50.1
O=C(Nc1cccc(Cl)c1)Nc1cc(S(=O)(=O)N2CCCCC2)ccc1Cl	SKKanGAS inh 54
CCOC(=O)c1c(N)sc(C(O)(C(F)(F)F)C(F)(F)F)c1-c1ccc(Cl)cc1	SKKanGAS inh 76.3
CC(C)c1ccccc1OS(N)(=O)=O	none
Cc1cccc2sc(NNC(=O)c3cc(-c4cccs4)nc4ccccc34)nc12	SKKanGAS inh 88
Cc1ccnc2ccc(-c3nc4ccccc4o3)cc12	none (no result: SKKanGAS inh)
OC(c1ccc(Cl)cc1)c1ncc(-c2ccccc2F)[nH]1 (stereo not drawn)	none (no result: SKKanGAS inh, TIM10 inh, tim10-1 inh, tim23-1 inh, PfHsp90 set2)
Cc1cc(C)nc(N2C(=O)CC(Cc3ccc(Cl)cc3)C2=O)n1 (stereo not drawn)	none
COc1ccc(C(=O)NC(=S)NNC(=O)c2cnccn2)cc1	PfHsp90 set2 94.0
Cc1nc(SCc2cccc(F)c2)c2oc3ccccc3c2n1	SKKanGAS inh 55
O=C1CC(N2CCC(O)(c3ccc(Cl)cc3)CC2)C(=O)N1Cc1ccc(N2CCCC2=O)cc1 (stereo not drawn)	none
CCc1sc(N(C(=O)Cc2ccccc2)c2cccc(F)c2)nc1-c1ccc(C)cc1	SKKanGAS inh 59.4
OC[C@H]1O[C@@H](c2nc(-c3ccccc3Br)no2)[C@H](O)[C@@H](O)[C@H]1O	none (no result: SKKanGAS inh, TIM10 inh, tim10-1 inh, tim23-1 inh, PfHsp90 set2)
CC(C)C[C@@H](CN1CCCC1CN1C(=S)NC[C@@H]1Cc1ccccc1)N1C[C@H](Cc2ccc(O)cc2)N(CC2CCCCC2)C1=S (stereo partly drawn)	none (no result: SKKanGAS inh, TIM10 inh, tim10-1 inh, tim23-1 inh, PfHsp90 set2)
N#Cc1c(NC(=S)NC(=O)C2CCCC2)sc2c1CCCCC2	SKKanGAS inh 76
